Records with an inconclusive call do not appear. The source made the active and inactive calls. Calls come from the whole dose curve; as a rule, active = well fitted inhibition curve with a large enough effect; inconclusive = small, poorly fitted or top-dose-only effect; inactive = flat fitted curve, though single readings scatter.
molecular target: Dual specificity protein kinase CLK4 (Homo sapiens) (UniProt Q9HAZ1); assay: qHTS Assay for Inhibitors of CDC-like Kinase 4 (ADP-Glo Assay) (AID 1771); conditions: recombinant CLK4, ADP-Glo luminescence; series mostly up to 80 µM; activity change, negative = inhibition: at the top concentration; note: nearly all actives have a fitted effect of over 70% in size
Sequence (Q9HAZ1 whole entry, looked up): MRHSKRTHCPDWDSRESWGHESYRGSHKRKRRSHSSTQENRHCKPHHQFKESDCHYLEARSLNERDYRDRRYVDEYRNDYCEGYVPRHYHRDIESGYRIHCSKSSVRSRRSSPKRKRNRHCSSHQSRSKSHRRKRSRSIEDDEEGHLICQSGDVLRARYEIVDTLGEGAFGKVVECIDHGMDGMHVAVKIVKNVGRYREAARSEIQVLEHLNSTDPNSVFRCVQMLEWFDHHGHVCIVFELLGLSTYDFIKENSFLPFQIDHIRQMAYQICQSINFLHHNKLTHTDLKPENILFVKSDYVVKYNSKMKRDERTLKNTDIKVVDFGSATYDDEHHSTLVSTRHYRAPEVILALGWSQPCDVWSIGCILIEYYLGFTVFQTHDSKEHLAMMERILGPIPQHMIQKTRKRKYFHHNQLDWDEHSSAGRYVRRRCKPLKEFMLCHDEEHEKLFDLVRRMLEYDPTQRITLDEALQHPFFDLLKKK
Method: NIH Molecular Libraries Probe Production Centers Network [MLPCN] NIH Chemical Genomics Center [NCGC] MLPCN Grant: 1R03MH084827-01 Assay Submitter (PI): Tom Misteli NCGC Assay Overview: Clk4 (Invitrogen, cat# PV3839) was assayed using ATP and the RS repeat peptide (AnaSpec cat # 61722) as substrates. In the assay, the ADP levels were detected using Promega ADP-Glo technology wherein the remaining ATP from the kinase reaction is first depleted with an ATPase reagent followed by a reagent that contains and enzyme which converts the ADP produced to ATP as well as Ultra-Glo luciferase and D-luciferin which generates a bioluminescence signal from the ATP. The positive control for the assay was TG003 (Sigma-Aldrich, cat# 300801-52-9) which has been described as an inhibitor of Clk 4[1].
NCGC Assay Protocol Summary: Two uL/well of substrate-buffer solution (100 uM RS peptide, 1 uM ATP, 1x ADP-Glo Buffer A, 2 mM MgCl2, 0.5 mM EGTA, 2.5 mM DTT, 0.01% Triton X-100, final concentrations) was dispensed into 1536-well plates (Greiner, solid white, medium binding assay plates) with the Aurora Discovery BioRAPTR Flying Reagent Dispenser (FRD; Beckton-Dickenson). Twenty-three nanoliter of compound and control solutions were transferred to the assay plate using a Kalypsys pin-tool followed by 0.5 uL/well Clk4-buffer solution (25 nM Clk4, 1x ADP-Glo Buffer A, 2 mM MgCl2, 0.5 mM EGTA, 2.5 mM DTT, 0.01% Triton X-100 final concentration) dispensing for a total kinase reaction volume of 2.5 uL/ well. After 1 hr of room-temperature incubation, 2.5 uL ADP-Glo reagent was added and incubated at room temperature for 45 min to stop the kinetic reaction and degrade residual ATP. The ADP product was then converted to ATP by adding 5 uL per well of ADP-Glo Reagent II to yield a total assay volume of 10 uL/ well. Luminescence was detected after 30 min room temperature incubation with the Perkin Elmer Viewlux.
% is set by controls: 0 for no effect and ±100 for the full control effect; potency is the fitted concentration of half-maximal effect.

Potency, active:
c1nc(NCCN2CCOCC2)c2cc(-c3ccoc3)ccc2n1 0.891 µM
CN(C)c1ccc(-c2nc(-n3ccnc3)c3ccccc3n2)cc1 11.2 µM
Fc1ccc(Nc2ccnc(-c3ccc4c(c3)OCO4)n2)cc1 31.6 µM
Cc1cnc(CNc2cc(-c3cccnc3)ncn2)cn1 31.6 µM
N#Cc1ccccc1-c1ccc2ncnc(NCc3cccs3)c2c1 3.16 µM
COc1ccc2[nH]cc(CCNc3nc(-c4cccc(C#N)c4)nc4ccccc34)c2c1 28.2 µM
Cc1ccccc1-c1ccc2ncnc(N3CCN(C)CC3)c2c1 31.6 µM
COc1ccc2[nH]cc(CCNc3cc(-c4ccccc4C)ncn3)c2c1 15.8 µM
COc1cccc(Nc2ncc3nc(C)c(=O)n(-c4ccccc4)c3n2)c1 12.6 µM
CC(=O)NCCNc1ncnc2ccc(-c3ccccc3C(F)(F)F)cc12 31.6 µM
Cc1noc(C)c1-c1nc(N(C)Cc2ccco2)c2ccccc2n1 35.5 µM

Activity change, negative = inhibition, inactive:
CS(=O)(=O)Nc1cccc(-c2cncnc2NCc2cccnc2)c1 -19.9%
O=c1c(-c2cccc(F)c2)nc2cncnc2n1Cc1ccccc1Cl -8.15%
CCNc1ncc2nc(-c3cccs3)c(=O)n(Cc3cccc(OC)c3)c2n1 2.91%
COc1ccc(-n2c(=O)c(-c3ccc(Cl)cc3)nc3cnc(N(C)C)nc32)cc1 -0.377%
O=c1c(-c2ccc(F)cc2)nc2cncnc2n1Cc1ccc(F)cc1 -2.21%
N#CCCn1c(=O)c(-c2ccc(F)cc2)nc2cnc(OCc3ccccc3)nc21 -3.22%
FC(F)(F)c1ccccc1-c1cncnc1-n1ccnc1 -9.42%
COc1cccc(Cn2c(=O)c(-c3cc(F)cc(F)c3)nc3cnc(N4CCOCC4)nc32)c1 -12.2%
COc1cccc(Cn2c(=O)c(-c3cn(C)c4ccccc34)nc3cnc(OC)nc32)c1 8.52%
COc1cccc(Cn2c(=O)cnc3cnc(OCc4ccccc4)nc32)c1 -26.2%
CCNc1ncc2nc(-c3cccs3)c(=O)n(Cc3ccc(F)cc3)c2n1 0.198%
COc1ccc(-c2nc3cnc(N(C)C)nc3n(C[C@H]3CCCO3)c2=O)cc1 -9.43%
CCNc1ncc2nc(-c3ccc(OC)cc3)c(=O)n(CCc3ccccc3)c2n1 6.17%
COc1cccc(Cn2c(=O)c(-c3ccccc3)nc3cnc(N4CCN(C)CC4)nc32)c1 12.3%
COc1cccc(Cn2c(=O)c(CCc3ccccc3)nc3cnc(N4CCOCC4)nc32)c1 1.46%
COc1ccccc1CNc1cc(-c2ccccc2C)ncn1 -9.12%
COc1ccc(-n2c(=O)c(-c3ccc(F)c(F)c3)nc3cncnc32)cc1 2.13%
Cc1noc(C)c1-c1cncnc1Nc1ccccc1 -0.017%
CN1CCN(c2ncc3nc(-c4cccs4)c(=O)n(Cc4ccc(F)cc4)c3n2)CC1 -3.12%
CCNc1ncc2nc(-c3ccccc3)c(=O)n(CCOC)c2n1 3.99%
COc1ccc(-n2c(=O)c(-c3ccc(F)cc3)nc3cncnc32)cc1 -15.9%
CN1CCN(c2cc(-c3ccccc3Cl)ncn2)CC1 -7.78%
Clc1ccccc1-c1cc(NCCN2CCOCC2)ncn1 -12%
O=c1c(-c2ccc(F)cc2)nc2cnc(N3CCNCC3)nc2n1Cc1cccs1 -4.14%
NC(=O)c1ccccc1-c1nc(-n2ccnc2)c2ccccc2n1 -11.6%
O=c1c(-c2cccs2)nc2cncnc2n1Cc1ccc(F)cc1 -0.927%
CN1CCN(c2ncc3nc(-c4cccc(C#N)c4)c(=O)n(C[C@H]4CCCO4)c3n2)CC1 0.775%
COc1cccc(-c2cncnc2Nc2ccccc2)c1 -26.1%
COc1ncc2nc(-c3ccc(Cl)cc3)c(=O)n(CCC#N)c2n1 9.57%

— PubChem BioAssay (NCATS)
